According to PubChem BioAssay AID463173 (ICCB-Longwood Screening Facility, Harvard Medical School, 2010):
Out of some 52,000 compounds screened, about 4,300 (8.3%) were called active. This excerpt belongs to a sample that is enriched for actives. Unmarked numbers belong to inactive results. Rule as the data show it: active = survival mostly below about 52% (no sharp cut-off); inactive = mostly above about 56%.

System: DeltatarO mutant
Assay: growth inhibition of S. aureus wild type versus tarO mutant, primary screen, teichoic acid synthesis inhibitors, RN4220, OD600 (AID 463173)
Conditions: OD600, 18 h, hits give low values, screened at 18.75 µg/mL (by protocol)

| SMILES | survival |
| --- | --- |
| Cc1c(CN(C)C(=O)c2cc(-c3ccccc3)nc3ccc(Br)cc23)cnn1C | 30% (active) |
| CCc1ccccc1N1C(=O)N(CC(=O)c2ccc(OC)cc2)c2ccccc2S1(=O)=O | 79% |
| Cc1sc2c(c1C)c(=O)n(Cc1ccccc1)c(=O)n2Cc1ccc(F)cc1 | 109% |
| Cc1ccccc1Nc1c(-c2ccsc2)nc2c(C)cccn12 | 8% (active) |
| CCOC(=O)c1c(-c2ccc(OC)cc2)oc2ccc(OCc3ccc(Br)cc3)cc12 | 63% |
| O=C(NCCc1ccc(Cl)cc1)c1ccc2nc(CCc3ccccc3)oc2c1 | 75% |
| Cc1ccc2cccc(NC(=O)c3ccc(-c4ccc(Cl)cc4Cl)o3)c2n1 | 67% |
| CC(C)c1ccc(Cn2c(COc3ccccc3)nc3ccccc32)cc1 | -1% (active) |
| COc1ccc2c(c1)CC(C(=O)NCCN1CCN(c3ccccc3F)CC1)CO2 (stereo not given) | 47% (active) |
| CC(C)c1ccc(Nc2c(-c3ccccn3)nc3ccccn23)cc1 | -4% (active) |
| CCOc1ccc(Oc2nc(NCC(C)C)nc(N3CCOCC3)n2)nn1 | 79% |
| COC(=O)c1ccc(Cl)cc1NC(=O)NCCc1c(C)nn(C)c1C | 81% |
| CCC(Oc1ccc(F)cc1)C(=O)Nc1nc2c(s1)CCCC2 (stereo not given) | 83% |
| Cc1ccc(NC(=O)C2CCCN(c3ncnc4c3nc3n4CCCCC3)C2)c(Br)c1 (stereo not given) | 87% |
| Cc1ccc2c(c1)c1c3n2CCN(C(=O)c2cccc(C(F)(F)F)c2)C3CCC1 (stereo not given) | 14% (active) |
| Cc1c(NC(=O)c2cc(=O)c3ccccc3o2)c(=O)n(-c2ccccc2)n1C | 67% |
| COc1ccc(CC(=O)Nc2nc3c(s2)CC(C)CC3)cc1 (stereo not given) | 75% |
| CCOc1ccc(CNC(=O)c2ccc3c(c2)sc2nc(-c4ccc(OC)cc4)cn23)cc1 | 84% |
| CCOC(=O)c1cc(C)n(CC2CCC(C(=O)Nc3ccc(C(=O)OC)cc3)CC2)c1C (stereo not given) | 69% |
| COc1cccc(-c2cnc(NCc3ccccc3Cl)n2C)c1 | 51% |
| CN(C1CCCCC1)S(=O)(=O)c1ccc(C(=O)Nc2sc3c(c2C(N)=O)CC(C)(C)NC3(C)C)cc1 | 84% |
| Cc1ccccc1Nc1sc(C(=O)c2ccc(F)cc2)c(N)c1C(=O)NCCc1ccccc1 | 81% |

| SMILES | survival |
| --- | --- |
| Cc1ccc2c(c1)c1c3n2CCN(C(=O)Cn2c(-c4ccccc4)noc2=O)C3CCC1 (stereo not given) | 90% |
| CCC(C)NC(=O)Cn1c(=O)cc(-c2ccccc2)c2c(C)nn(C)c21 (stereo not given) | 70% |
| CN(C)C(=O)c1ccc(NC(=O)Cn2nc(-c3ccccc3)c3ccccc3c2=O)cc1 | 39% (active) |
| CCC(=O)Nc1ccccc1-c1nc2ccccc2n(C(C)C(=O)Nc2ccc(OC)cc2)c1=O (stereo not given) | 55% |
| Cc1ccc2cccc(NC(=O)C(C)Oc3ccc(C)c(C)c3)c2n1 (stereo not given) | 56% |
| CCN1CCN(c2cc(C)c3cc(NC(=O)/C=C/c4ccc(OCCC(C)C)cc4)ccc3n2)CC1 | 112% |
| CCCCn1cnc2cc(NC(=O)c3cc(OC)c(OC)c(OC)c3)ccc21 | 66% |
| N#CC(C#N)=Cc1cn(-c2ccccc2)nc1-c1ccccc1 | 68% |
| O=C(CCS(=O)(=O)c1ccc(Br)s1)Nc1cc(C(F)(F)F)cc(C(F)(F)F)c1 | 42% (active) |
| COc1ccc(-c2csc(NC(=O)C(C)C)n2)cc1 | 84% |
| Cc1ccccc1OCCCn1c(CCNC(=O)C2CCCCC2)nc2ccccc21 | 61% |
| Cc1cc(OCC(=O)Nc2ccc3c(c2)OCCO3)cc(C)c1Cl | 77% |
| Cc1cccc(-c2cc(NC(=O)COc3ccccc3F)n(-c3ccccc3)n2)c1 | 86% |
| CCc1cccc(NC(=O)c2c(C)oc3ncnc(N4CCCCC4)c23)c1 | 54% |
| COc1ccccc1NC(=O)CSc1nc(-c2cccc(Cl)c2)nc2c1Cc1c(CO)cnc(C)c1O2 | 87% |
| COc1ccccc1NC(=O)c1ccc(COc2ccc(C)c(C)c2)o1 | 1% (active) |
| CN(C)C(=O)CSc1n[nH]c(-c2ccccc2)n1 | 103% |
| CN(C)CCN(Cc1ccco1)C(=O)c1cc2c(s1)-c1ccccc1OC2 | 69% |
| CCOC(=O)c1c(C)[nH]c(CCC(=O)Nc2cc(Cl)ccc2OC)c1C | 94% |
| Cc1cc(C)n2nc(NCc3ccccc3Cl)nc2n1 | 90% |
| CCOC(=O)c1c(C)[nH]c(CCC(=O)NCc2ccccc2Cl)c1C | 98% |
| COc1ccc(OC)c(NC(=O)CSC2=Nc3ccccc3C3=NC(CC(=O)NCc4ccc(F)cc4)C(=O)N23)c1 (stereo not given) | 52% (active) |

| SMILES | survival |
| --- | --- |
| COc1nc(N2CCCCCC2)nc(N2CCCCCC2)n1 | 66% |
| COc1cccc(N2CC(NC(=O)C3CC3)CC2=O)c1 (stereo not given) | 105% |
| CCOc1ccc(-n2c(SCC(=O)N3CCCCCC3)nc3c([nH]c4ccccc43)c2=O)cc1 | 106% |
| Cc1ccccc1Nc1sc(C(=O)c2ccc3c(c2)OCO3)c(N)c1S(=O)(=O)c1ccccc1 | 78% |
| CCOc1ccc(NC(=O)c2ccc3c(SCC(=O)O)c4c(nc3c2)CCC4)cc1 | 90% |
| CCOc1ccccc1NC(=O)Cn1cc(C(=O)c2ccc(Cl)cc2)c(=O)c2ccc(C)nc21 | 87% |
| Cc1ccccc1CN(Cc1ccco1)C(=O)c1cc2ccccc2oc1=O | 44% (active) |
| Cc1ccc(NC(=O)CCn2c(=O)c3cccn3c3ccccc32)cc1C | 46% (active) |
| Cc1c(Cl)cccc1NC(=O)Cn1nnc2sc3c(c2c1=O)CCCC3 | 75% |
| Cc1nn(C(=O)c2ccccc2)c2c1C(=O)CC(C)(C)C2 | 74% |
| Cc1ccc(Cn2cccc(NC(=O)c3ccncc3)c2=O)cc1 | 101% |
| O=C(c1ccccc1)N1CCc2cc(CNS(=O)(=O)c3ccccc3Cl)ccc21 | 78% |
| COc1ccc(-c2cnc(NCc3ccc(C)cc3)n2C)cc1 | 121% |
| Nc1nonc1/C(=N/O)N1CCCC1 | 113% |
| CCNC(=O)c1c(NC(=O)Cc2coc3ccc(CC)cc23)sc2c1CCCC2 | 79% |
| COc1ccc(-c2cc(C(=O)O)n(Cc3ccccc3)n2)cc1 | 76% |
| O=C(COc1ccccc1Cl)Nc1ccc(-c2nc3ccccc3s2)cc1 | 52% |
| COc1ccc(OC)c(CNC(=O)c2ccc(-c3nc(CSc4ccccc4)c(C)o3)cc2)c1 | 120% |
| Cc1ccc(-c2cc(C(F)(F)F)n3nc(-c4ccc(Cl)cc4)cc3n2)cc1 | 51% |
| CC(CNC(=O)CN1C(=O)c2cccnc2Oc2ccc(Cl)cc21)c1ccccc1 (stereo not given) | 90% |
| CCC(C)NC(=O)CSc1nc2c(sc3ccccc32)c(=O)n1CCc1ccc(OC)c(OC)c1 (stereo not given) | 66% |
| O=C(Nc1c(-c2ccccc2)nc2ccccn12)c1ccccc1F | 48% |

| SMILES | survival |
| --- | --- |
| CCOCN(C(=O)Cn1c(C(C)O)nc2ccccc21)c1c(C)cccc1CC (stereo not given) | 83% |
| O=C(NCc1ccccc1F)c1ccc(CSc2nc3cccnc3n2Cc2ccccc2)cc1 | 75% |
| Cc1cccc(C)c1NC(=O)C(C)Sc1n[nH]c(-c2ccncc2)n1 (stereo not given) | 76% |
| N#C/C(=C\Nc1ccccc1O)c1nc2ccccc2o1 | 1% (active) |
| CCOc1ccccc1NC(=O)C(C)Sc1cc(-c2ccccc2)nc(C)n1 (stereo not given) | 59% |
| O=C(Cc1csc2ccccc12)NCc1ccc(F)cc1 | 71% |
| CCOC(=O)c1nc(Nc2ccccc2C)c2ccccc2n1 | 49% |
| Cc1cccc(Cn2c(SCc3ccc(C(=O)NCc4ccccc4F)cc3)nc3cccnc32)c1 | 98% |
| O=C(Nc1ccc2ncccc2c1)c1ccccc1 | 94% |
| O=C(Nc1ccc2nc(SCCOc3ccccc3Cl)sc2c1)c1cccs1 | 49% |
| CCN(CC)C(=O)N1CCN(C(=O)N(CC)CC)CC1 | 79% |
| COc1ccc(S(=O)(=O)Nc2cccc(-c3ccc(N4CCCC4)nn3)c2)cc1F | 85% |
| Cc1nnc2c(N3CCN(c4ccccc4F)CC3)nc3ccc(C(=O)c4ccccc4)cc3n12 | 93% |
| CC(=O)c1cc(-c2ccc(F)cc2)n(CCC(=O)NCc2ccccc2C)c1C | 81% |
| CCCCOc1ccccc1NC(=O)Cn1c(-c2cncs2)nc2ccccc21 | 49% (active) |
| CC(C)Cn1c(-c2cccc(Br)c2)nc2ccccc21 | 21% (active) |
| O=C(Cn1c(=O)nc(-c2ccccc2F)c2cc(Cl)ccc21)Nc1ccccc1C(F)(F)F | 96% |
| COc1cc(OC)c(N(C)C(=O)CSc2c3c(nc4ccc(Cl)cc24)CCCC3)cc1Cl | 33% (active) |
| Cc1ccc(/C=C/c2onc(C)c2S(=O)(=O)N2CCC(C(=O)N3CCN(c4ccccc4F)CC3)CC2)cc1 | 116% |
